Measured values as given in publication PMC4336329 (PLoS ONE, 2015).
About 2,200 (0.71%) of roughly 310,000 compounds showed an effect of 50% or more. Effects have a minus sign here. The entries come from a sample that favours strong results as a whole.

biological target: human ether-à-go-go-related gene (hERG) potassium channel (human, UniProt Q12809); assay: primary screen, population patch clamp on CHO cells stably expressing hERG; higher = less effect of the substance
Sequence (Q12809 whole entry, looked up): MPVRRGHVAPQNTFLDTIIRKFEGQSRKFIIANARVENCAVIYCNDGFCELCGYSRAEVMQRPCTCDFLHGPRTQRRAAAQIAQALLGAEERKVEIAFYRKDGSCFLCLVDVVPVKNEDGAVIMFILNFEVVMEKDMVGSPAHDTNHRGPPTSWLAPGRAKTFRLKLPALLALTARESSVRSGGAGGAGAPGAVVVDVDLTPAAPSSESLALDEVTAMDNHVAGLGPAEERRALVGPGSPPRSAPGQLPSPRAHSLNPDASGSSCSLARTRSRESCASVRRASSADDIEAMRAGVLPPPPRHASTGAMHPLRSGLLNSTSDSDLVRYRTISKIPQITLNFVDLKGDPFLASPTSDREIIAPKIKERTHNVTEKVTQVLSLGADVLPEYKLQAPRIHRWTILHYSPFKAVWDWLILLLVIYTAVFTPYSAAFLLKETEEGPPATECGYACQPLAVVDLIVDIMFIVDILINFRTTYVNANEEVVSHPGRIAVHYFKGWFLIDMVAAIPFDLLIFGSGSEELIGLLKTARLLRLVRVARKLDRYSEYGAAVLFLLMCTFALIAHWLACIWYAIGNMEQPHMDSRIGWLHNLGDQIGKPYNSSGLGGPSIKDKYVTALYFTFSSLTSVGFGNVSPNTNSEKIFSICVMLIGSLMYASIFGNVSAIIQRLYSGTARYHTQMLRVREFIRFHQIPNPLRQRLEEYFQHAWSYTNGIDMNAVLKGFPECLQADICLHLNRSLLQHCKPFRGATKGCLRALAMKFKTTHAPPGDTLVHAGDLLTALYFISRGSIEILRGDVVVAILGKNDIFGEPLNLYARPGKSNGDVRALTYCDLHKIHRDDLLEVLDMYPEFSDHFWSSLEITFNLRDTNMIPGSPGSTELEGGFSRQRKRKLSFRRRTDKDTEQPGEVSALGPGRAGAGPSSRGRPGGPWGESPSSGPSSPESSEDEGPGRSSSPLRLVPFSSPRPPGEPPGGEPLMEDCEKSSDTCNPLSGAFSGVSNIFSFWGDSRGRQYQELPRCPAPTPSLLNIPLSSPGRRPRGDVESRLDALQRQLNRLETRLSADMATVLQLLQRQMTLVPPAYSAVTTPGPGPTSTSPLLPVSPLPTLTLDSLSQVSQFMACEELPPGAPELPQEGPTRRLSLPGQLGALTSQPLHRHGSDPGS

SMILES	hERG current change (%, negative = inhibition) at 1uM
O=S(=O)(NC1CC1)c1ccc(F)c(F)c1	10.1%
O=S(=O)(Nc1nc(-c2ccccc2)cs1)c1cccc(C(F)(F)F)c1	10.5%
CSc1ccc(CN(C)CC(=O)NCc2ccc(F)cc2)cc1	-19.3%
Cc1cc(N2CCC(C)CC2)nc2ccc(N3C(=O)CCC3=O)cc12	9.64%
O=C(CCc1nc(-c2ccccc2Cl)no1)NC1CCCC1	1.7%
COCCCNC(=O)c1ccc2c(c1)OCO2	-2.46%
CCOC(=O)N1CCN(C(=O)C2CCCN(Cc3nc(-c4ccc(Cl)cc4)oc3C)C2)CC1 (stereo not drawn)	-57.7%
Cc1cccc(NC(=O)CN2CCN(C(=O)C3CCC3)CC2)c1C	-7.56%
COc1ccc2[nH]c(C(=O)NCCc3ccccc3)cc2c1	17.2%
CCOC(=O)c1oc2ccccc2c1NC(=O)c1cccs1	0.447%
CCOC(=O)[C@H]1[C@H]2COc3ccc(OC)cc3[C@@H]2N2C(=O)c3cc(OC)c(OC)cc3NC(=O)[C@@]12C	5.4%
OCCC1CN(Cc2ccn[nH]2)CCN1Cc1ccc(F)c(F)c1 (stereo not drawn)	8.07%
CCc1ccc2nc(Nc3nc(COC)cc(=O)[nH]3)nc(C)c2c1	-64.8%
COc1ccc(Nc2cc(C)nc3ccccc23)cc1.Cl	-15.6%
CSc1nnc(Cc2sc(-c3ccccc3)nc2-c2ccccc2)o1	12.1%
CC12CCC(=O)N1C(C(=O)Nc1cccc(S(=O)(=O)N3CCCCCC3)c1)CS2 (stereo not drawn)	-29.7%
O=C(COC(=O)C1CCN(C(=O)c2ccc(Cl)cc2)CC1)Nc1ccccc1F	-11.5%
COc1ccc(N2CCN(CCCNC(=O)c3ccc(CS(=O)(=O)c4ccc(OC)cc4)o3)CC2)cc1	-43.1%
COc1ccc(-c2cc(C(F)(F)F)n3nc(C(=O)N4CCCCC4)cc3n2)cc1	4.13%
Nc1nc(CN2CCC(Cc3ccccc3)CC2)nc(Nc2ccccc2)n1	-87.4%
Cc1nc(SCCC(=O)O)c2cc(-c3ccccc3)sc2n1	6.67%
CCCCn1c(N)c(N(CC)C(=O)c2ccccc2F)c(=O)[nH]c1=O	19.7%
O=C(NCC(=O)N1CCN(c2cccc(Cl)c2)CC1)c1ccc(Br)o1	-57.5%

SMILES	hERG current change (%, negative = inhibition) at 1uM
Cl.N=c1ccn(Cc2ccccc2Cl)cc1	16.8%
O=C(c1ccc2c(c1)N(Cc1ccccc1)C(=O)CS2)N1CCOCC1	1.45%
Cc1ccc(-n2ncc3c2CC(C)(C)CC3NC(=O)c2ccncc2)cc1 (stereo not drawn)	-48.8%
COc1ccc(N2CCN(C(=O)c3cc(=O)c4cc(Cl)ccc4o3)CC2)cc1	-81.5%
O=C(/C=C/c1ccc([N+](=O)[O-])cc1)N1CCN(Cc2ccccc2)CC1	-63.8%
Cc1nc2ncnn2c(C)c1CCC(=O)N1CCc2ccccc21	-66.3%
O=[N+]([O-])c1ccc(N2CCCC2)c2ncccc12	2.1%
COc1ccc(N2CCN(CCC(N)=O)CC2)cc1	14.6%
Cc1ccc(CN2CCN(Cc3cccc4nccnc34)CC2CCO)cc1 (stereo not drawn)	-53.3%
Cc1cccn2c(=O)c3cc(C(=O)NCC4CCCO4)c(=N)n(CCN4CCOCC4)c3nc12 (stereo not drawn)	-50.1%
CC(C)(C)c1ccc(C(=O)N2CCN(CCNC(=O)C(=O)NCc3ccccc3)CC2)cc1	-8.22%
O=C(c1ccccc1)N1CCN(c2ccccc2F)CC1	9.77%
O=C(OCC(=O)N1CCCC1)c1ccc(S(=O)(=O)Nc2ccccc2)cc1	-0.807%
COc1cc(/C=C(\C#N)C(=O)Nc2ccccc2F)ccc1OCCN1CCOCC1	-25.6%
CC(C)CNS(=O)(=O)c1ccc(CCC(=O)N2CCN(c3ccc(F)cc3)CC2)cc1	-9.44%
COc1ccc(-c2nc3cc(C)ccn3c2NCC2CCCO2)cc1OC.Cl (stereo not drawn)	-55.3%
CCn1cc(C(=O)NCC2CCCO2)c2cc(OC)c(OC)cc2c1=O (stereo not drawn)	14.8%
Cc1cc2oc(C(=O)N(Cc3ccccc3)c3ccccn3)cc(=O)c2cc1Cl	10.6%
COc1ccc(C(CNC(=O)COc2ccc([N+](=O)[O-])cc2)N2CCCCC2)cc1 (stereo not drawn)	-52.1%
Cc1c(O[C@@H]2O[C@H](CO)[C@@H](O)[C@H](O)[C@H]2O)ccc2c1oc(=O)c1ccccc12	16.9%
COc1ccc(/C=N/NC(=O)c2ccccc2[N+](=O)[O-])cc1CN1CCc2cc(OC)c(OC)cc2C1C (stereo not drawn)	-10.4%
COc1ccc(Cc2n[nH]c(=S)n2NC(=O)Nc2ccc(Cl)c(Cl)c2)cc1	10.2%
